# The panel holds about 83,000 compounds, 20% with a hit somewhere; the sample as a whole holds those more often.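 For each line, cells grew in 96-well plates with the test compound present at a single concentration for 48 hours.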 Calls of active or inactive are those of the source. How the source made its calls: active means growth percent below 10; inactive means the rest.
# System: MDA-MB-468 breast
# Assay: NCI-60 one-dose screen, 48 h (100 = growth as untreated, 0 = no growth, -100 = all killed)
# Conditions: 10 µM unless noted
row,Structure (SMILES),growth
1,COc1cc(/C=C2\C(=O)ON=C2C)cc(OC)c1OC,107% (inactive)
2,CN1CCN(Cc2ccc(NC(=O)c3cncc(C#Cc4cnc5ccc(O[C@H]6CCOC6)nn45)c3)cc2C(F)(F)F)CC1,-59.7% (active)
3,COc1cc(-c2csc(NC(=O)Nc3cccc(C(F)(F)F)c3)n2)cc(OC)c1OC,19.3% (inactive)
4,CCCCOc1ccc(NC(=O)Nc2nnc(C)s2)cc1,103% (inactive)
5,C#Cc1cccc(NC(=O)c2ccccc2NC(=O)C=C)c1,70.9% [8.25 µM] (inactive)
6,C=C1C(=O)O[C@H]2[C@H]1CC/C(COC(=O)c1cc(OC)c(OC)c(OC)c1)=C\CC[C@@]1(C)O[C@@H]21,-33.2% (active)
7,C=C1C(=O)O[C@H]2[C@H]1CC/C(COC(=O)c1ccc(C(=O)O)s1)=C\CC[C@@]1(C)O[C@@H]21,-46.7% (active)
8,Cc1cc(C)c2c(c1)N(C)c1ncnc(-n3c(C)nc4cc(C)ccc43)c1CC2C (stereo unspecified),3.92% (active)
9,CCn1c(O)c(/C=N/NC(=O)C(C)c2ccc(CC(C)C)cc2)sc1=S (stereo unspecified),6.34% (active)
10,O=C(Nc1ccc2c(c1)-c1ccccc1C2)C1CC(=O)N(c2ccc3c(c2)OCO3)C1 (stereo unspecified),52.7% [50 µM] (inactive)
11,CNC(=O)c1cc(Oc2ccc3nc(NC(=O)c4ccc(N5CCOCC5)c(C(F)(F)F)c4)sc3c2)ccn1,80.5% (inactive)
12,COc1ccccc1/C=N\NC(=S)Nc1ccc(F)cc1,72.9% (inactive)
13,CC(=O)O[C@H]1CC[C@]2(C)[C@H]3CC[C@@H]4[C@H]5[C@H](C(C)C)CC[C@]5(C(=O)OCC(CO)(CO)N=C(N)N)CC[C@@]4(C)[C@]3(C)CC[C@H]2C1(C)C,-25.5% (active)
14,CCOC(=O)c1cnn(CC(O)CC)c1NC(=O)NCc1ccccc1C(F)(F)F (stereo unspecified),106% (inactive)
15,Cc1ccc(Nc2cc(N)nc(N)n2)cc1,92.2% (inactive)
16,Nc1c(Br)cc(Br)cc1-c1n[nH]c(=O)[nH]c1=O,104% (inactive)

# From PubChem BioAssay (NCI)
